These results are taken from PubChem BioAssay (Tox21).

Records with an inconclusive call do not appear. Entries that show only a call come without a potency. Unmarked numbers belong to inactive results. Active and inactive are the calls of the source. The call rests on the fitted dose curve.

This assay in a line: p53 small molecule agonists, cell-based qHTS assay: qHTS cell viability counter screen (AID 1963581). Further: nearly all actives have a fitted effect of over 45% in size. As to conditions: p53RE-bla HCT-116 viability, ATP luminescence, 16 h; series mostly up to 66 µM. The procedure, abridged: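 Compounds are pinned onto HCT-116 p53RE-bla cells and left 16 h at 37 C. Following the reporter FRET read, ATP is quantified by CellTiter-Glo luminescence after 30 min at room temperature.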
Potency means the concentration at half of the fitted maximal effect.

With `CCCCCCCC/C=C\CCCCCCCC(=O)OC`, the Potency entry was “inactive”. On to `CC(C(=O)O)c1ccc(-c2ccccc2)c(F)c1` (centres undefined), for which the Potency result was “inactive”. Consider `O=C1c2ccccc2C(=O)C1c1ccccc1`, for which the Potency entry was “inactive”. Still for that read-out and setting: then `CCCC[P+](C)(CCCC)CCCC`, with “inactive”. Take `OC1(c2ccc(Cl)c(C(F)(F)F)c2)CCN(CCCC(c2ccc(F)cc2)c2ccc(F)cc2)CC1`: the Potency was 11.2 µM (active). As for `Cc1cc(C(C)(C)C)cc(C)c1CC1=NCCN1`, the Potency result is “inactive”. Regarding `NC1[C@H]2CN(c3nc4c(cc3F)c(=O)c(C(=O)O)cn4-c3ccc(F)cc3F)C[C@@H]12` (some centres undefined), the Potency entry is “inactive”. For `Nc1ccc(S(=O)(=O)Nc2ccccn2)cc1`, the Potency entry is “inactive”. Same read-out and setting: then `CCC(C)c1cc([N+](=O)[O-])cc([N+](=O)[O-])c1OC(=O)OC(C)C` (centres undefined), with “inactive”; and `O=c1[nH]c(=O)n([C@H]2O[C@H](CO)[C@@H](O)[C@@H]2O)cc1/C=C\Br`, with “inactive”; and `O=C(c1ccccc1)c1ccc2n1CCC2C(=O)O` (centres undefined), with “inactive”. Regarding `CCOC(=O)c1cnc2c(cnn2CC)c1NN=C(C)C`, the Potency entry was “inactive”. For `CCC(C(=O)OCCN1CCOC(c2ccccc2)C1C)c1ccccc1` (centres undefined), the Potency entry was “inactive”. As for `Cn1c(=O)c2c(ncn2CC(O)CO)n(C)c1=O` (centres undefined), the Potency result was “inactive”.

Turning to `CCN1CCCC1CNC(=O)c1cc(S(=O)(=O)CC)c(N)cc1OC` (centres undefined), the Potency entry was “inactive”.

Turning to `CCCCCCCCCCCC[N+](C)(C)CC(=O)[O-]`, the Potency result is “inactive”. `CCCN(CCC)C(=O)C(CCC(=O)OCCCN1CCN(CCOC(=O)Cc2c(C)n(C(=O)c3ccc(Cl)cc3)c3ccc(OC)cc23)CC1)NC(=O)c1ccccc1` (centres undefined): the Potency entry was “inactive”. As for `CC[C@H]1OC(=O)[C@H](C)[C@@H](O[C@H]2C[C@@](C)(OC)[C@@H](O)[C@H](C)O2)[C@H](C)[C@@H](O[C@@H]2O[C@H](C)C[C@H](N(C)C)[C@H]2O)[C@](C)(O)C[C@@H](C)C(=O)[C@H](C)[C@@H](O)[C@]1(C)O`, the Potency result is “inactive”. The same measure, in the same setting: then `CCN(C(=O)c1cc(C)cc(OC[C@H](C)Nc2ccncc2)c1)C(C)C`, with “inactive”. As for `COc1cc2nc(N3CCN(C(=O)c4ccco4)CC3)nc(N)c2cc1OC`, the activity change, negative = cytotoxicity is 24.1% [at 13.5 µM]. `CCCCCCCCCCCl`: the Potency result is “inactive”. For the compound `C1COC(NC(C2CC2)C2CC2)=N1`, the Potency result is “inactive”. Regarding `Nc1cc(C(F)(F)F)ccc1S`, the Potency result was “inactive”.

For the compound `Cc1ccccc1N1C(=O)c2cc(S(N)(=O)=O)c(Cl)cc2NC1C` (centres undefined), the Potency result was “inactive”.
